KCNH2 WT inh – qHTS for Inhibitors of KCHN2 3.1: Wildtype qHTS | activity change, % at 1.84 µM | U2OS, BacMam KCNH2, thallium flux FluxOr; active compounds read low | Voltage-gated inwardly rectifying potassium channel KCNH2 (Homo sapiens), Q12809 | hit rate 0.37% among 340,000;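 active means maximum activity change below -70%; inconclusive means maximum activity change between -70% and -50%; inactive means maximum activity change above -50%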; further: on the % scale 0 is the no-effect control and ±100 the full control effect
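U2OS cells were transduced with wild-type KCNH2 virus (2.03 x 10^8 / mL) for 4 h at room temperature, then cultured overnight at 37 C. Thallium flux was read with FluxOr dye. Rate constants were normalized to DMSO controls.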
VDR inhibitor – Inhibitors of the vitamin D receptor (VDR): qHTS; VDR-SRC2-3 peptide fluorescence polarization, 2 h; Potency, µM, for inactives: max response, negative = inhibition, hits mostly inhibitors; Vitamin D3 receptor (Homo sapiens), P11473; hit rate 0.93% among 400,000; further: potency means the concentration at half of the fitted maximal effect; on the % scale 0 is the no-effect control and ±100 the full control effect
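Reagent solutions, kept cold and dark, are dispensed first; compounds are then pinned in at 23 nl, plates briefly spun, and incubated 2 h at ambient temperature. Inhibition of VDR–SRC2-3 peptide binding is read by fluorescence polarization.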
PLK1 PBD inh – qHTS for Inhibitors of PLK1-PDB (polo-like kinase 1 - polo-box domain): Primary Screen | Serine/threonine-protein kinase PLK1 (Homo sapiens), P53350 | Plk1 PBD binding of FITC phosphopeptide, fluorescence polarization | Potency, µM, for the others: max response, negative = inhibition, most hits filed as inhibitors | hit rate 2.8% among 360,000 | AID 720504, 2013; further: potency means the concentration at half of the fitted maximal effect; series mostly up to about 57 µM; on the % scale 0 is the no-effect control and ±100 the full control effect; nearly all actives have a fitted effect of over 65% in size
MBNL1-CUG inh – qHTS Assay for Inhibitors of MBNL1-poly(CUG) RNA binding. AID 2675, 2010. TR-FRET MBNL1-His/biotin-(CUG)12 binding, 665/545 ratio. hit rate 0.036% among 280,000. Muscleblind-like protein 1 (Homo sapiens), Q9NR56. Potency, µM (top dose mostly 57.5 µM), for inactives: at the highest dose activity change, negative = inhibition, usual class: inhibitors; active means well fitted inhibition curve with a large enough effect in the signal ratio, with a control signal flat, not every such curve was filed as active; inconclusive means small, poorly fitted or top-dose-only effect, or effect the other way, or a change in a side signal; inactive means no such curve, though single readings can be large or run the other way; the % refers to the signal ratio; further: potency means the concentration at half of the fitted maximal effect; on the % scale 0 is the no-effect control and ±100 the full control effect
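Compound titration spanned 92 nM–58 uM against the MBNL1-His/biotin-(CUG)12 complex. After 60 min at room temperature with 5 nM streptavidin-XL665 and 0.055 ng/ul terbium anti-His, ratiometric 665/545 nm emission (Ex 340 nm) normalized to controls.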
CBFb-RUNX1 inh – qHTS Assay for Compounds Blocking the Interaction Between CBF-beta and RUNX1 for the Treatment of Acute Myeloid Leukemia; Runt-related transcription factor 1 (Homo sapiens) + Core-binding factor subunit beta …; AlphaScreen CBFb-His/RUNX1-biotin binding, biochemical; Potency, µM (highest dose often 59.8 µM), for the others: at the top dose activity, negative = inhibition, actives largely listed as inhibitors; 230,000 tested, under 10 active; further: % of control where 0% means no effect
Target sequence (Q01196 whole entry, looked up): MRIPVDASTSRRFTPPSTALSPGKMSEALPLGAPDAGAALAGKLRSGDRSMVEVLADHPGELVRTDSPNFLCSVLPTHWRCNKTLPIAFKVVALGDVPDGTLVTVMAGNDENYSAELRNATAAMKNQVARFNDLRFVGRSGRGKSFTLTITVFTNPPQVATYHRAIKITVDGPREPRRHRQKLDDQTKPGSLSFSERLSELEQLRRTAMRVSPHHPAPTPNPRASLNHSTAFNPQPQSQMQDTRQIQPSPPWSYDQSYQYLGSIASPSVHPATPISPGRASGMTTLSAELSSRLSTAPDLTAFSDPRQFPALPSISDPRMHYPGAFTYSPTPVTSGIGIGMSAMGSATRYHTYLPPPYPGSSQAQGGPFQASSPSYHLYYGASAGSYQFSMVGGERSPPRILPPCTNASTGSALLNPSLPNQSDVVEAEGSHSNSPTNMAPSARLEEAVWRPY
Target sequence (Q13951 whole entry, looked up): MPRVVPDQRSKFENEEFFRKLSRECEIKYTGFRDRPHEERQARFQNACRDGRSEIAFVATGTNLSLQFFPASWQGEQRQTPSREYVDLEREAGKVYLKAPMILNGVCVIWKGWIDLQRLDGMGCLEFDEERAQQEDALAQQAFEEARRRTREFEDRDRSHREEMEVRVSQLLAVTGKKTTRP
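His-tagged CBF-beta and biotinylated RUNX1 (30 nM each) were premixed 20 min at room temperature, exposed to compound for 15 min, then given nickel-chelate and streptavidin AlphaScreen beads (50 ng each). After 90 min, AlphaScreen signal was read.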
KCNH2 3.1 block – qHTS for Inhibitors of KCHN2 3.1: Mutant qHTS. Potassium voltage-gated channel subfamily H member 2, brain isoform KCNH2 3.1 (human). U2OS KCNH2 3.1, thallium flux FluxOr; active compounds read low. activity change, % (tested at about 1.8 µM). hit rate 0.95% among 340,000. AID 720553, 2013;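 active means maximum activity change below -70%; inconclusive means maximum activity change from -70% to -50%; inactive means maximum activity change above -50%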;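 further: thallium influx rate constant from kinetic fluorescence after stimulation buffer; on the % scale 0 is the no-effect control and ±100 the full control effect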
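Thallium flux read-out: FluxOr dye with Red40 quencher in HBSS/HEPES, 45 min at RT. Rate constants from kinetic reads were normalized to positive and negative DMSO controls. Cells: U2OS virally expressing the 3.1 isoform.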
Starred values were filed as active, the others as inactive; u = inconclusive; x = not tested or not shown. Most compounds without a hit are left out; they make up all but 3.8% or so of the library. Unless noted, the call rests on the fitted dose curve; in most records, active means well fitted curve in the direction sought with a large enough effect; inconclusive means small, poorly fitted or top-dose-only effect, or another doubt; inactive means no such curve, though single readings can be large; an effect the other way counts as inactive or inconclusive.

SMILES	KCNH2 WT inh	VDR inhibitor	PLK1 PBD inh	MBNL1-CUG inh	CBFb-RUNX1 inh	KCNH2 3.1 block
CCOC(=O)c1ccc(NC2=CC(c3ccc(O)c(OCC)c3)N(c3ccc(C(=O)OCC)cc3)C2=O)cc1 (stereo unspecified)	x	-9.0%	x	x	x	x
CC(C)(C)c1ccc(/C=C/C(=O)Nc2nncs2)cc1	13.5	-17.2%	-5.9%	-7.3%	8.0%	-82.7*
O=S(=O)(/N=C/c1c(O)ccc2ccccc12)c1ccccc1	-0.8	-4.4%	15µM*	u	x	-7.7
CC1CC(NC(=O)Cc2ccc(Br)cc2)CC(C)(C)C1 (stereo unspecified)	-12.5	u	5.97µM*	-4.3%	14.9%	-18.5
CCN(C(=O)Cn1c(=O)oc2cc(S(=O)(=O)N3CCCCCC3)ccc21)c1cccc(C)c1	x	11.6%	x	x	x	x
CCN(CC)C(=O)c1sc2nc(Cc3ccccc3)[nH]c(=O)c2c1C	7.0	u	29.9µM*	9.0%	6.5%	22.4
CC(=NNC(=S)N1CCCC1)c1ccccn1	0.2	x	23.8µM*	x	x	-8.9
CC(C)=C1C(=O)NN(c2ccc(F)c(Cl)c2)C1=O	-12.5	-1.9%	-13.6%	-6.4%	-18.6%	19.0
COc1cccc(NC(=O)CSc2ncc(S(=O)(=O)c3ccc(C)c(C)c3)c(=O)[nH]2)c1	x	-12.8%	x	x	x	x
Cc1ccccc1OCC(=O)N/N=C/c1ccncc1	13.6	-4.2%	-5.8%	u	4.1%	-5.6
O=C(CSc1nc(O)c(C/C=C/c2ccccc2)c(=O)[nH]1)Nc1cccc(F)c1	x	-13.9%	x	x	x	x
Cc1ccc2nc(N3CCC(C(=O)N4CCN(c5cccc(C)c5C)CC4)CC3)[nH]c2c1	x	3.7%	x	x	x	x
CCS(=O)(=O)c1ncc(Cl)c(C(=O)Nc2ccccc2OC)n1	-3.6	u	3.4%	4.6%	x	1.5
CCN(C(=O)CSc1nc2ccccc2c(=O)n1Cc1ccc(C)cc1)C1CCS(=O)(=O)C1 (stereo unspecified)	-3.8	-0.9%	-4.3%	x	x	u
Cc1nc2ccccn2c(=O)c1NC(=O)c1ccc(C(F)(F)F)cc1	x	11.0%	x	x	x	x
COc1ccc(N(CC(=O)NCC(C)C)S(=O)(=O)c2ccccc2)cc1	-16.1	u	18.9µM*	4.4%	8.0%	12.6
COc1ccc(C(=O)N(Cc2ccco2)Cc2cccs2)c(O)c1	-7.1	4.4%	-13.0%	u	1.3%	15.9
NC(=O)c1cc(Cc2ccccc2)sc1NC(=O)c1ccco1	-19.2	u	16.8µM*	-1.8%	12.9%	x
CCOC(=O)C1C(c2ccc3c(c2)OCO3)NC(=O)NC1(O)C(F)(F)F (stereo unspecified)	-2.2	u	2.99µM*	-4.9%	5.0%	17.6
O=C(Nc1ccc(Cc2ccc(NC(=O)C3CC3)cc2)cc1)C1CC1	x	-6.0%	26.7µM*	2.2%	5.4%	23.6
Clc1ccc(-c2csc(=Nc3cccnc3)n2CCCn2ccnc2)cc1Cl	16.0	-8.9%	-22.5%	26.1%	-23.3%	u
O=C(CN1CCN(CC(=O)Nc2ccc(Cl)cc2)CC1)Nc1ccc(F)cc1	-136.9*	-10.0%	-11.1%	2.4%	x	-117.6*
COc1ccccc1/C=C1/C(=O)ON=C1C	15.2	50.1µM*	4.74µM*	6.4%	x	13.7
CN(C)c1ccc(S(=O)(=O)NCC(=O)NCc2ccccc2)cc1[N+](=O)[O-]	-0.9	u	11.9µM*	19.3%	x	-10.3
COc1ccc(CCN2CCCC(CN(C)Cc3cccc(OC)c3)C2)cc1 (stereo unspecified)	-24.7	-7.5%	-8.3%	-3.3%	x	-73.6*
SMILES	KCNH2 WT inh	VDR inhibitor	PLK1 PBD inh	MBNL1-CUG inh	CBFb-RUNX1 inh	KCNH2 3.1 block
CCOc1cccc(C=Nc2cc(C)cc(C)c2O)c1O	-1.1	u	23.8µM*	u	u	4.7
Cc1cn2c(=O)c(S(=O)(=O)Nc3ccc(N4CCOCC4)cc3)c(C)nc2s1	x	15.9%	x	x	x	x
Cc1ccc(C2NC(=O)CCC2[N+](=O)[O-])cc1 (stereo unspecified)	4.7	u	18.9µM*	-13.6%	-2.3%	-5.0
CC(=O)c1ccc(NC(=O)c2sc3nc(N4CCOCC4)c4c(c3c2N)CCCC4)cc1	-33.7	11.0%	-29.2%	14.7%	x	7.4
O=C1/C(=C/c2cccnc2)Oc2cc(OS(=O)(=O)c3ccc(Cl)cc3)ccc21	-13.0	-8.4%	-3.4%	-9.6%	-1.0%	10.0
Cc1ccc(-n2c3nc(=O)n(C)c(=O)c-3cc3c(Cl)cccc32)c(C)c1	x	-9.2%	x	x	x	x
C/C=C/c1ccc(OCC(O)CNCC(c2ccc(OC)cc2)N(C)C)c(OC)c1 (stereo unspecified)	-6.9	1.7%	2.3%	-4.1%	x	-73.4*
CC(C)[C@H]1CN=C2N(CCNC(=O)CCC3CCCCC3)[C@H](Cc3ccc(O)cc3)CN21	-0.4	-2.7%	26.7µM*	u	2.0%	-0.4
CCn1c(N)c(C(=O)Nc2ccccc2C(=O)OC)sc1=S	-1.5	-5.5%	11.9µM*	8.5%	-23.5%	-2.0
Cc1[nH]n(-c2ccccc2)c(=O)c1C(C[N+](=O)[O-])c1ccc(Br)cc1 (stereo unspecified)	1.8	u	26.7µM*	-4.0%	-12.0%	8.8
